Screens (PubChem BioAssay)
Rows were chosen to be rich in hits. Some 11% of all compounds tested hit in one or more screens of this group.
PI5P4Ka inh: PI5P4K alpha (human) kinase inhibition. AID 652105. PI5P4Kalpha enzyme, ADP-Glo luminescence, 60 min; active compounds read low. 330,000 tested, 1.2% active. max response, %; active = max response of -50% or lower; inconclusive = between -30% and -50%; inactive = -30% or higher; also: value at the top dose of about 77 µM; % is scaled to controls: 0 for no effect and ±100 for the full control effect
Target sequence (P48426 whole entry, looked up): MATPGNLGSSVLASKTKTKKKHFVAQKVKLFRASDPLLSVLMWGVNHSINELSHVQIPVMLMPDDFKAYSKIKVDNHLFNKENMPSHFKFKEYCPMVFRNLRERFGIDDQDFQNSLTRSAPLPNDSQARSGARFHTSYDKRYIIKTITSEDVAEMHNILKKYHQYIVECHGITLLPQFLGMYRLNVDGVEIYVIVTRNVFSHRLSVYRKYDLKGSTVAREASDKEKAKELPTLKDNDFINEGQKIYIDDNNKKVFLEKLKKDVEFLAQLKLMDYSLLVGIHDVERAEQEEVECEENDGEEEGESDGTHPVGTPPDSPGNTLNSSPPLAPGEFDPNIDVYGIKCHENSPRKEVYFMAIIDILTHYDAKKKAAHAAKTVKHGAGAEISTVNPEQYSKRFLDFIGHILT
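PI5P4Kalpha ADP-Glo assay; 5 microM ATP final; 60 min RT reaction; HEPES pH 7.4/EGTA/CHAPS, 5% DMSO; controls lacking substrate or enzyme; luminescent end-point.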
BAZ2B block: BAZ2B (human) inhibition | Q9UIF8 | Potency, µM (titrated, usually from 114 µM), for inactives: top-dose activity change, negative = inhibition, hits mostly inhibitors | 360,000 tested, 4.4% active | AlphaScreen BAZ2B-H3K14Ac peptide displacement; also: potency is read from the fitted curve at half-maximal effect; % is scaled to controls: 0 for no effect and ±100 for the full control effect; nearly all actives have a fitted effect of over 60% in size
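BAZ2B 50 nM plus b-H3(5-23)K14Ac 50 nM, PBS pH 7.4/0.01% Tween-20, 30 min RT; compound added (max 110 uM), 30 min RT; streptavidin donor/Ni-chelate acceptor beads 10 ug/mL final, 20 min dark; AlphaScreen read.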
HP1b chromo inh: inhibitors of HP1-beta chromodomain binding to methylated histone tails | AlphaScreen HP1-beta / biotin-H3K9me3 peptide binding | Potency, µM (highest dose often 114 µM), for inactives: top-dose activity change, negative = inhibition, most hits filed as inhibitors | 390,000 tested, 0.56% active | AID 540317; also: potency is read from the fitted curve at half-maximal effect; nearly all actives have a fitted effect of over 70% in size
Target sequence (P83916 whole entry, looked up): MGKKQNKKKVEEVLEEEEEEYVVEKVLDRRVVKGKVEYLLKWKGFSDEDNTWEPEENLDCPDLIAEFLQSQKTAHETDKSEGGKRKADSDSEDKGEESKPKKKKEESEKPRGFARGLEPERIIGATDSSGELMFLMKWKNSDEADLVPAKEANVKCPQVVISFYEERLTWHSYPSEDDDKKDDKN
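HP1-beta protein (50 nM final) preincubated 30 min at room temperature with biotinylated H3(1-18)K9me3 peptide (50 nM) in PBS pH 7.4, 0.01% Tween-20, then compound added for 30 min. AlphaScreen streptavidin donor/nickel chelate acceptor beads (10 ug/mL final), 30 min dark, luminescence read.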
L3MBTL1 inh: inhibitors of human L3MBTL1. Q9Y468. AlphaScreen L3MBTL1–H3K9me1 peptide binding. Potency, µM (top dose mostly 57.1 µM), without a hit: at the highest dose activity, negative = inhibition, actives largely listed as inhibitors. 230,000 tested, 0.66% active. AID 485360; also: potency is read from the fitted curve at half-maximal effect; % is scaled to controls: 0 for no effect and ±100 for the full control effect; nearly all actives have a fitted effect of over 60% in size
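AlphaScreen assay: L3MBTL1 (50 nM final) was preincubated 30 min at room temperature with biotinylated H3(1-15)K9me1 peptide (75 nM final), then 30 min with library compounds; streptavidin donor and nickel chelate acceptor beads (10 ug/mL final) added, 30 min dark.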
G9a block: blocks human histone lysine methyltransferase G9a; 350,000 tested, 8.8% active; Potency, µM (top dose mostly 102 µM), for the others: at the top dose activity, negative = inhibition, actives largely listed as inhibitors; AID 504332; G9a H3K9 monomethylation, AlphaScreen, 2 h; also: potency is read from the fitted curve at half-maximal effect; % is scaled to controls: 0 for no effect and ±100 for the full control effect; nearly all actives have a fitted effect of over 75% in size
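Enzyme 20 nM + cpd, 15 min RT; add b-H3K9 pep 500 nM / SAM 20 uM; 2 h RT; anti-H3K9me1 Ab 0.5 ug/mL + SA donor / anti-rabbit acceptor beads 20 ug/mL each, 10 min; AlphaScreen read.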
JMJD2A Tudor inh: JMJD2A Tudor domain (human) inhibition; AID 504339; AlphaScreen JMJD2A-Tudor / H3K4me3 peptide binding; 390,000 tested, 4.4% active; O75164; Potency, µM (titrated, usually from 114 µM), for inactives: at the highest dose activity change, negative = inhibition, hits mostly inhibitors; also: potency is read from the fitted curve at half-maximal effect; % is scaled to controls: 0 for no effect and ±100 for the full control effect; nearly all actives have a fitted effect of over 50% in size
An asterisk follows results filed as active; ? = inconclusive; / = not tested or not shown; ! = not active in a repeat; [ ] = remark or other dose. Unless noted, calls follow the shape of the dose curve; as a rule, active = well fitted inhibition curve with a large enough effect; inconclusive = small, poorly fitted or top-dose-only effect; inactive = no such curve, though single readings can be large or run the other way.

SMILES	PI5P4Ka inh	BAZ2B block	HP1b chromo inh	L3MBTL1 inh	G9a block	JMJD2A Tudor inh
CCNc1oc(-c2ccc(OC)cc2)nc1S(=O)(=O)c1ccc(Br)cc1	/	-5.4%	29.0%	/	56.2µM*	-19.4%
CN(C)c1ncc2nc(-c3ccc(F)cc3)c(=O)n(CCC#N)c2n1	/	/	/	/	1.1%[12.7 µM]	/
O=C(NCCCN1CCCCC1)c1cc(Sc2ccc(Cl)cc2)nc2ccccc12	/	-10.2%	11.6%	/	-5.0%[59 µM]	-22.0%
COC(=O)CCSc1cc(NCCCOC(C)=O)c([N+](=O)[O-])c2nonc12	/	/	8.1%[57 µM]	/	/	0.8%[57.1 µM]
CCN(c1ccc(C)cc1)S(=O)(=O)c1nnc(NC(=O)C2CCCCC2)s1	/	17.9%	110.9%	/	33.6%[59 µM]	16.8%
CC(=O)Nc1nnc(SCc2ccc(C(=O)Nc3ccccc3F)cc2)s1	-11.4	-0.8%	-22.5%	/	44.7µM*	-11.3%
CCCCCCN1C=CC=C/C1=C/C=C(C#N)C#N	-6.4	25.1µM*	-22.6%	-17.8%	44.7µM*	?
NC(=O)C1CCN(C2=C(Cl)C(=O)c3ccccc3C2=O)CC1	/	25.1µM*	?	?	11.2µM*	-29.3%
COc1cccc(CN(C(=O)c2ccc(C(C)(C)C)cc2)C2CCS(=O)(=O)C2)c1 (stereo not given)	/	-9.2%	-4.4%	/	-6.6%[59 µM]	-32.6%
CC/C(O)=C(\C#N)c1nnc2n1CCCCC2	/	79.4µM*	-12.5%	4.5%	2.4%[0.501 µM]	3.55µM*
O=S(=O)(c1ccc(Cl)cc1)c1nc(-c2cccs2)oc1N1CCCCC1	/	14.1µM*	?	/	14.1µM*	?
O=[N+]([O-])c1ccc(O)c(/C=N/n2cnnc2)c1	-10.2	2.3%	14.0%	2.1%	44.7µM*	-27.2%
CCSC(C)CC1CC(=O)CC(=O)C1 (stereo not given)	-5.0	-4.6%	22.0%	7.8%	56.2µM*	-15.6%
CC(C)CCn1c(SC(C)C#N)nc2ccccc2c1=O (stereo not given)	/	/	54.1%[57 µM]	/	/	45.4%[57.1 µM]
CCN(C(=O)COC(=O)c1ccc(Cl)nc1)C1CCS(=O)(=O)C1 (stereo not given)	-2.5	-4.0%	55.3%	/	-11.6%[59 µM]	-5.8%
Cc1ccccc1CN1CCN(C/C=C/c2ccccc2)CC1	/	-31.5%	?	/	?	3.16µM*
COCCn1c(=O)c(-c2cccc(C#N)c2)nc2cnc(Oc3ccc(OC)cc3)nc21	/	/	/	/	-0.1%[0.501 µM]	/
Cc1ccc(/C=C2/NC(=O)N(Cc3ccccc3)C2=O)s1	/	?	-1.0%	-15.1%	?	-10.9%
CCn1c(CSCc2ccc(F)cc2)nnc1SCC(=O)NCc1ccccc1	6.2	11.4%	49.9%	/	-10.9%[12.7 µM]	-16.1%
COc1ccc(OC)c(-n2c(=S)[nH]c3cc(C(=O)N4CCC(C(N)=O)CC4)ccc3c2=O)c1	0.6	0.1%	57.3%	5.4%	?	15.8µM*
Cc1nc(-c2ccc(Cl)cc2)oc1COC(C)(C)C(=O)O	/	/	/	/	-5.4%[12.7 µM]	/
COC(=O)c1cc(O)cc(OC)c1C(=O)c1c(O)cc(C)cc1O	1.7	-28.0%	-11.0%	/	21.5%[12.7 µM]	?
O=c1n(Cc2ccccc2Cl)c2ccccc2c2nc(-c3ccccc3)nn12	/	-23.8%	45.9%	/	-4.0%[59 µM]	-2.6%
O=C(COc1ccc2ccccc2c1)NCCNC(=O)COc1ccc2ccccc2c1	0.4	?	8.4%	/	?	-12.7%
Oc1c(Br)cc(/C=N/n2c(-c3ccccc3)n[nH]c2=S)c(Br)c1O	/	1.78µM*	/	0.794µM*	1.78µM*	/
SMILES	PI5P4Ka inh	BAZ2B block	HP1b chromo inh	L3MBTL1 inh	G9a block	JMJD2A Tudor inh
COC(=O)c1ccc(CN2C(=O)c3ccccc3C2=O)o1	0.0	11.1%	18.8%	/	19.5%[59 µM]	-1.4%
OC(COCC1COc2ccccc2O1)CN1CCN(c2ccccn2)CC1 (stereo not given)	-2.4	-8.3%	31.1%	4.4%	24.9%[59 µM]	44.7µM*!
CC1=C(C(=O)OCc2ccccc2)C(c2ccccc2OS(=O)(=O)c2ccc([N+](=O)[O-])cc2)NC(=O)N1CCCC(=O)O (stereo not given)	-64.4*	/	-11.8%	/	/	?
O=[N+]([O-])c1ccc(Cl)cc1Sc1cccc2cccnc12	-5.0	-5.8%	6.6%	-10.6%	-4.1%[59 µM]	-6.8%
Cn1c(N)c(C(=O)COC(=O)[C@H](Cc2ccccc2)N2C(=O)c3ccccc3C2=O)c(=O)n(C)c1=O	6.2	-8.9%	18.9%	-7.9%	0.7%	-26.2%
COCCNc1ncnc2ccc(-c3cccc(OC)c3)cc12	/	/	/	/	9.7%[0.501 µM]	/
COc1ccc(N=Cc2sc(O)c3ccccc23)cc1	75.4	31.5%	42.2%	15.5%	?	8.2%
O=C(C1=C(O)C(=O)N(CCN2CCOCC2)C1c1cccc(Br)c1)c1cccs1 (stereo not given)	1.2	-8.5%	68.7%	/	56.2µM*	-9.1%
O=C(CSc1nc2c(cnn2-c2ccccc2)c(=O)[nH]1)N1N=C(c2cccs2)CC1c1ccc(F)cc1 (stereo not given)	11.9	-26.1%	6.9%	6.0%	28.2µM*	-10.9%
Cc1ccc(NC(=O)CSc2nc(-c3ccc(C(C)(C)C)cc3)nc3cc(=O)[nH]n23)cc1C	/	-3.5%	25.1%	/	17.7%[59 µM]	-1.3%
c1ccc(CNCc2nnc(-c3cc4ccccc4[nH]3)s2)cc1	/	/	/	/	/	-18.5%
COc1ccc(NC(=O)CN(c2cc(C)cc(C)c2)S(=O)(=O)c2c(C)n[nH]c2C)cc1	-3.7	6.0%	-9.4%	/	-16.3%	50.1µM*
Cc1ccc(C(=O)CSc2nccn2-c2ccccc2)cc1	5.3	56.2µM*	?	-26.9%	31.6µM*	?
CCC(=O)N1c2ccccc2CC1C(=O)NCCCN1CCN(c2ccccc2)CC1 (stereo not given)	/	?	4.2%	/	6.0%[59 µM]	-28.5%
O=c1cc(-c2ccccc2)[nH]n1-c1ccccc1	-0.1	/	-5.6%	/	/	?
Cc1cc(SCC(=O)c2ccc(O)c(O)c2)nc2ccccc12	-21.8	17.8µM*	?	-18.0%	10µM*	?
Nc1[nH]c2cc([N+](=O)[O-])ccc2c1-c1ccccn1	-6.8	28.2µM*	?	/	44.7µM*	?
CC1CCN(S(=O)(=O)c2ccc3c(c2)N(CC(=O)O)C(=O)CO3)CC1	/	1.5%	32.3%	/	-17.7%[59 µM]	-26.3%
O=C(CSc1nc2ccccc2n1Cc1ccccc1Cl)N/N=C/c1ccccc1C(=O)O	-21.1	0.1%	15.1%	?	9.2%	-24.6%
Oc1ccc(/C=N/Nc2ccc(C(F)(F)F)cn2)c(O)c1	/	28.2µM*	/	/	14.5%	/
CC(C)n1cc(/C=N/Nc2ccc(Cl)c(C(=O)O)c2)c2ccccc21	/	44.7µM*	/	-7.1%	10µM*	/
